Assay results as given in PubChem BioAssay (Tox21).
Records with an inconclusive call do not appear. Active and inactive are the calls of the source. Unless noted, calls come from the whole dose curve; as a rule, active = well fitted curve in the direction sought with a large enough effect in the repeat runs; inconclusive = weak or mixed curves; inactive = no such curve, though single readings can be large; an effect the other way counts as inactive or inconclusive.

Tests used:
[1] = qHTS assay to test for compound auto fluorescence at 535 nm (green) in HEK293 cells (AID 720680)
[2] = qHTS assay to test for compound auto fluorescence at 460 nm (blue) in HEK293 cell free culture (AID 720681)
Summary of the method: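 Test compounds were pinned into cell-free culture medium (DMEM with 10% FBS) and fluorescence was read directly at Ex/Em 405/460 nm. Signals were expressed as fluorescence equivalents of triamterene, with DMSO vehicle as control.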

[3] = qHTS assay to test for compound auto fluorescence at 535 nm (green) in HEK293 cell free culture (AID 720682)
Summary of the method: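 Fluorescein serves as the green reference fluorophore; each compound's intrinsic emission at 535 nm (excitation 485 nm) is reported as an equivalent amount of that dye, measured in serum-containing DMEM without cells.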

[4] = qHTS assay to test for compound auto fluorescence at 590 nm (red) in HEK293 cell free culture (AID 720683)
Summary of the method: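 Tox21 10K library compounds were pinned into cell-free DMEM with 10% FBS and fluorescence was read at excitation 540 nm. Activity is expressed as Rose Bengal sodium equivalency.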

[5] = qHTS assay to test for compound auto fluorescence at 590 nm (red) in HepG2 cell free culture (AID 720684)
Summary of the method: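 Red fluorescence (540 nm excitation, 590 nm emission) was measured after compound transfer into cell-free MEM supplemented with 10% FBS. Values are equivalencies against Rose Bengal sodium.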

[6] = qHTS assay to test for compound auto fluorescence at 460 nm (blue) in HepG2 cell free culture (AID 720685)
Summary of the method: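 Compound (23 nL) or DMSO pinned into cell-free MEM with 10% FBS; blue fluorescence read at 405/460 nm excitation/emission, expressed as auto-fluorescence equivalency to triamterene.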

[7] = qHTS assay to test for compound auto fluorescence at 535 nm (green) in HepG2 cell free culture (AID 720686)
[8] = qHTS assay to test for compound auto fluorescence at 460 nm (blue) in HepG2 cells (AID 720687)
Summary of the method: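 Cells (2,000/well in MEM with 10% FBS) attached overnight at 37 C, then were exposed to compound or DMSO for 1 hr at 37 C, 5% CO2. Fluorescence read at Ex/Em 405/460 nm, expressed as triamterene-equivalent signal.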

[9] = target: Glucocorticoid receptor (Homo sapiens) (UniProt P04150); test: qHTS assay to identify small molecule agonists of the glucocorticoid receptor (GR) signaling pathway (AID 720691; active = well fitted activation curve with a large enough effect in the signal ratio in the repeat runs, not every such curve was filed as active; the % refers to the signal ratio; note: potency is the fitted concentration of half-maximal effect); conditions: GR-bla HeLa, beta-lactamase reporter ratio, 18 h; activation: at 62.4 µM (top of the series)
Glucocorticoid receptor (Homo sapiens), sequence (P04150 whole entry, looked up): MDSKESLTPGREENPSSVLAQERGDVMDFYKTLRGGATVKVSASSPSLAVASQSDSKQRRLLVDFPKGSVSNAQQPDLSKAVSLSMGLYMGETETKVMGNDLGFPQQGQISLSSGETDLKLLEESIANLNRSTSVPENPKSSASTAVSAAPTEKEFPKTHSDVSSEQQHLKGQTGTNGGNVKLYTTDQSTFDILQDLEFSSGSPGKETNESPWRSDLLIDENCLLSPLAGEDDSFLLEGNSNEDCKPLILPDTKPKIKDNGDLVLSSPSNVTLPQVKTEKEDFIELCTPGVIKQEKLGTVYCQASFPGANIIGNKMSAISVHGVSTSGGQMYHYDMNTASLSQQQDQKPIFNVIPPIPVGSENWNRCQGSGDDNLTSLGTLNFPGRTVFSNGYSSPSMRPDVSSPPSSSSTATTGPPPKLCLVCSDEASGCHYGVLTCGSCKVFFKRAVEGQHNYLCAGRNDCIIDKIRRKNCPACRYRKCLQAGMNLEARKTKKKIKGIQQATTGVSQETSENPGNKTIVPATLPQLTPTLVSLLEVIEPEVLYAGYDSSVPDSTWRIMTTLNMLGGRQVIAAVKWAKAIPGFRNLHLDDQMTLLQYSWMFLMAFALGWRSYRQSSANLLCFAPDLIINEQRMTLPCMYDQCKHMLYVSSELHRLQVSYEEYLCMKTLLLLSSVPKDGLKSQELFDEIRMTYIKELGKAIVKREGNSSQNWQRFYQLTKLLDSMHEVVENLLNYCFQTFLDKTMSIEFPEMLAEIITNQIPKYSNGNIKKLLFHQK
Summary of the method: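 qHTS in GR-bla HeLa cells: 4 h settling at 37 C/5% CO2, 18 h compound incubation at 37 C, 2 h LiveBLAzer B/G FRET substrate at room temperature, fluorescence intensity measured.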

[10] = qHTS assay to identify small molecule antagonists of the glucocorticoid receptor (GR) signaling pathway - cell viability counter screen (AID 720693); note: nearly all actives have a fitted effect of over 55% in size
[11] = qHTS assay for identifying genotoxic compounds that show differential cytotoxicity against isogenic chicken DT40 cell lines with known DNA damage response pathways - wild type cell line (AID 743012); note: nearly all actives have a fitted effect of over 60% in size; note: potency is the fitted concentration of half-maximal effect
Summary of the method: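 First, wild type DT40 cells were plated at 300 per well and equilibrated about 0.5 h at 37 C/5% CO2. Next, compounds in DMSO were added and exposure lasted 40 h. Finally, CellTiter-Glo was added for 30 min at room temperature and luminescence recorded.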

[12] = qHTS assay for identifying genotoxic compounds that show differential cytotoxicity against isogenic chicken DT40 cell lines with known DNA damage response pathways - Rev3 mutant cell line (AID 743014); note: nearly all actives have a fitted effect of over 55% in size; note: potency is the fitted concentration of half-maximal effect
[13] = qHTS assay for identifying genotoxic compounds that show differential cytotoxicity against isogenic chicken DT40 cell lines with known DNA damage response pathways - Rad54/Ku70 mutant cell line (AID 743015); note: nearly all actives have a fitted effect of over 60% in size; note: potency is the fitted concentration of half-maximal effect
[14] = target: Androgen receptor (Homo sapiens) (UniProt P10275); test: qHTS assay to identify small molecule antagonists of the androgen receptor (AR) signaling pathway (AID 743035; active = well fitted inhibition curve with a large enough effect in the signal ratio in the repeat runs, not every such curve was filed as active; the % refers to the signal ratio; note: potency is the fitted concentration of half-maximal effect)
Androgen receptor (Homo sapiens), sequence (P10275 whole entry, looked up): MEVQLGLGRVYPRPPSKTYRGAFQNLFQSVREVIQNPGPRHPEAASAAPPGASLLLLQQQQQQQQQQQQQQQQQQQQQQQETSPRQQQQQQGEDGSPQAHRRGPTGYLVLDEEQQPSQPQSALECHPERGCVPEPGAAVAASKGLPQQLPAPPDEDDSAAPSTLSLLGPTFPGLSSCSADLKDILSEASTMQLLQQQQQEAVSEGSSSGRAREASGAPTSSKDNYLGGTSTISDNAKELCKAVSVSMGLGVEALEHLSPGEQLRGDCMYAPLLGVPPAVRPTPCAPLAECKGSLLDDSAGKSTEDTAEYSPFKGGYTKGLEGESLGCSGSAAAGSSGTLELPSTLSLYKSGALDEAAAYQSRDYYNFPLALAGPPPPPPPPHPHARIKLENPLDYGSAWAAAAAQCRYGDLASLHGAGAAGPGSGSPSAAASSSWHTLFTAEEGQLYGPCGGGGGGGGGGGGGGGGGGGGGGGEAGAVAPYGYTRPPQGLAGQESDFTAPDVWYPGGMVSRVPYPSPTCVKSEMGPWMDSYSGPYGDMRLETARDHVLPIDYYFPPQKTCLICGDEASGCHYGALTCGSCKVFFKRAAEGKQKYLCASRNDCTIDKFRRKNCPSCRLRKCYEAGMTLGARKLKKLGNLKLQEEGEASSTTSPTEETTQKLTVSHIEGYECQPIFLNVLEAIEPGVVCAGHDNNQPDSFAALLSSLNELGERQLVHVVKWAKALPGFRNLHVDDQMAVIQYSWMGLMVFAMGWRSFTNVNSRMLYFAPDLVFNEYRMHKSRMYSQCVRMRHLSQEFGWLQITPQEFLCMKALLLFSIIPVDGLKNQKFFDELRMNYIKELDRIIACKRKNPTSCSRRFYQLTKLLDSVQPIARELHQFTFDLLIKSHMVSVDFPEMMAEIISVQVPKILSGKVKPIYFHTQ
Summary of the method: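 Beta-lactamase FRET read (2 h RT incubation with LiveBLAzer B/G) following 16 h of compound plus R1881 treatment of AR-UAS-bla HEK293 cells, which had been pre-incubated 4 h at 37C.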

[15] = target: Androgen receptor (Homo sapiens) (UniProt P10275); test: qHTS assay to identify small molecule agonists of the androgen receptor (AR) signaling pathway (AID 743036; active = well fitted activation curve with a large enough effect in the signal ratio in the repeat runs, with a control signal flat, not every such curve was filed as active; the % refers to the signal ratio)
Summary of the method: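 Fluorescence from a beta-lactamase FRET substrate served as read-out in AR-UAS-bla GripTite HEK293 cells. Cells were treated with DMSO-dissolved compounds for 16 h at 37C, then with LiveBLAzer B/G substrate for 2 h at room temperature.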

[16] = target: Androgen receptor (Homo sapiens) (UniProt P10275); test: qHTS assay to identify small molecule agonists of the androgen receptor (AR) signaling pathway using the MDA cell line (AID 743040; note: nearly all actives have a fitted effect of over 20% in size; note: potency is the fitted concentration of half-maximal effect)
Summary of the method: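 MDA-kb2 breast carcinoma cells stably carrying an MMTV-driven luciferase reporter (AR- and GR-responsive) were seeded and held 5 h at 37C, 0% CO2, then exposed to compounds in DMSO for 16 h. Luminescence was read 30 min after ONE-Glo addition.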

[17] = target: Androgen receptor (Homo sapiens) (UniProt P10275); test: qHTS assay to identify small molecule antagonists of the androgen receptor (AR) signaling pathway using the MDA cell line (AID 743042; note: nearly all actives have a fitted effect of over 55% in size)
Summary of the method: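 MDA-kb2 cells (human breast carcinoma, stably carrying an MMTV-luciferase reporter responsive to AR and GR) were plated at 3,000 cells/well and preincubated 5 hr at 37C, then given compound plus R1881 agonist for 16 h. ONE-Glo luminescence was read.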

[18] = qHTS assay to identify small molecule antagonists of the androgen receptor (AR) signaling pathway - cell viability counter screen (AID 743033; note: nearly all actives have a fitted effect of over 45% in size)
[19] = qHTS assay to identify small molecule antagonists of the androgen receptor (AR) signaling pathway using the MDA cell line - cell viability counter screen (AID 743041; note: nearly all actives have a fitted effect of over 45% in size)
Summary of the method: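 MDA-kb2 AR-luc human breast carcinoma cells (MMTV-luciferase, AR/GR responsive) were treated with compounds plus R1881 agonist for 16 h at 37 °C. Viability was read as CellTiter-Fluor fluorescence in the same wells as the reporter assay.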

Measured: Potency

CN(C)CCCN1c2ccccc2C(C)(C)c2ccccc21
inactive: [1] | [2] | [3] | [4] | [5] | [6] | [7] | [8] | [9] | [10] | [14] | [15] | [16] | [17]
active: [11] 18.8 µM | [12] 26.6 µM | [13] 21.1 µM

CCN(CC)Cc1cc(Nc2ccnc3cc(Cl)ccc23)ccc1O
inactive: [1] | [2] | [3] | [4] | [5] | [6] | [7] | [8] | [9] | [10] | [16] | [17]
active: [11] 7.17 µM | [12] 7.17 µM | [13] 8.04 µM

CC(=O)O[C@]1(C(C)=O)CC[C@H]2[C@@H]3CCC4=CC(=O)CC[C@]4(C)[C@@]3(F)[C@@H](O)C[C@@]21C
active: [9] 0.0379 µM | [14] 8.49 µM | [16] 0.0531 µM
inactive: [1] | [2] | [3] | [4] | [5] | [6] | [7] | [8] | [10] | [11] | [13] | [18] | [15] | [19] | [17]

N[C@H](CCC(=O)O)C(=O)O
inactive: [1] | [2] | [3] | [4] | [5] | [6] | [7] | [8] | [9] | [10] | [11] | [12] | [13] | [19]

CCC[C@@]1(CCc2ccccc2)CC(O)=C([C@H](CC)c2cccc(NS(=O)(=O)c3ccc(C(F)(F)F)cn3)c2)C(=O)O1
inactive: [1] | [2] | [3] | [4] | [5] | [6] | [7] | [8] | [9] | [10] | [11] | [12] | [18] | [19]

COc1cc(Br)c(C[N+]2(CCOCCC3CCC4CC3C4(C)C)CCOCC2)cc1OC (stereo not drawn)
inactive: [1] | [2] | [3] | [4] | [5] | [6] | [7] | [8] | [9] | [10] | [18] | [16] | [19]
active: [11] 1.5 µM | [12] 2.66 µM
